Sequences and labels used below:
B1: Caulobacter ParB omega fusion; a variant is named by its letters at X, in order, B8GW30 (parent)
chain: MESVVVGEPGMSEGRRGLGRGLSALLGEVDAAPAQAPGEQLGGSREAPIEILQRNPDQPRRTFREEDLEDLSNSIREKGVLQPILVRPSPDTAGEYQIVAGERAWRAAQRAGLKTVPIMVRELDDLAVLEIGIIENVQRADLNVLEEALSYKVLMEKFERTQENIAQTIGKSXSHVANXMRLLXLPDEVQSYLVSGELTAXHARAIAAAADPVALAKQIIEGGLSVRETEALARKAPNLSAGKSKGGRPPRVKDTDTQALESDLSSVLGLDVSIDHRGSTGTLTITYATLEQLDDLCNRLTRGI

Whole data set: some 81,000 sequences, median “one-hybrid fitness for binding parS DNA” near -0.17, cut for the highest 2% near 0.51. For the sample, the highest values were picked, then their nearest neighbours and some sequences at random.

The variants in the experiment derive from B1. Kind of experiment: one-hybrid fitness for binding parS DNA (scaled: cognate 1, non-cognate 0); higher = stronger binding. The following applies: with parS DNA site. The method in brief:
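Bacterial one-hybrid selection in E. coli USO rpoZ- hisB- pyrF- with a HIS3 reporter carrying the site 19 bp from the promoter, screening Caulobacter ParB libraries with four specificity codons randomised (NNS). Cells grew 48 hours at 37°C on M9-minus-histidine plus 0.1 mM IPTG and 5 mM 3-AT. Plasmids before and after selection were Illumina-sequenced, three replicate libraries pooled, and variants under 10 reads dropped. Fitness is the log change in variant-to-wild-type read ratio, rescaled to cognate 1, non-cognate 0.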
For the variant RGED, the “one-hybrid fitness for binding parS DNA” value was at most 0.2.
To RSEH belongs at most 0.2.
As to RSEP, the “one-hybrid fitness for binding parS DNA” value is at most 0.2.
RHED: the “one-hybrid fitness for binding parS DNA” value is at most 0.2.
Regarding RRED, the “one-hybrid fitness for binding parS DNA” value is at most 0.2.
Regarding RSES, the “one-hybrid fitness for binding parS DNA” value is 0.902.
In the case of RHEN, the “one-hybrid fitness for binding parS DNA” value turned out to be 0.369.
As to RHES, the “one-hybrid fitness for binding parS DNA” value worked out at 0.962.
Take RREN: the “one-hybrid fitness for binding parS DNA” value stood at 0.3.
RGEN: the “one-hybrid fitness for binding parS DNA” value is at most 0.2.
For the variant RGES, the “one-hybrid fitness for binding parS DNA” value worked out at 0.554.
In the case of RRES, the “one-hybrid fitness for binding parS DNA” value was determined as 0.752.
Regarding TVWR, the “one-hybrid fitness for binding parS DNA” value was at most 0.2.
On to ANGP, for which the “one-hybrid fitness for binding parS DNA” value was at most 0.2.
To NLAR belongs at most 0.2; to SREP, at most 0.2.
As to GNAS, the “one-hybrid fitness for binding parS DNA” value was at most 0.2.
To RMED belongs at most 0.2.
To RKEN belongs 0.351; to RKES, 0.899.
On to RMEP, for which the “one-hybrid fitness for binding parS DNA” value was at most 0.2.
Regarding RTED, the “one-hybrid fitness for binding parS DNA” value is at most 0.2.
For the variant RMES, the “one-hybrid fitness for binding parS DNA” value turned out to be 0.956.
With RIEN, the “one-hybrid fitness for binding parS DNA” value is 0.279.
Regarding RIEP, the “one-hybrid fitness for binding parS DNA” value was at most 0.2.
On to RKEP, for which the “one-hybrid fitness for binding parS DNA” value is at most 0.2.
For RIES, the “one-hybrid fitness for binding parS DNA” value was 0.93.
To RTES belongs 0.985; to RTEH, 0.208.
To SVCD belongs at most 0.2; to VPCS, at most 0.2.
Consider QSKG, for which the “one-hybrid fitness for binding parS DNA” value is at most 0.2.
To MNTS belongs at most 0.2.
Turning to SEHV, the “one-hybrid fitness for binding parS DNA” value is at most 0.2.
In the case of RLMV, the “one-hybrid fitness for binding parS DNA” value is at most 0.2.
To TMAV belongs at most 0.2; to QAEE, at most 0.2.
On to RSDI, for which the “one-hybrid fitness for binding parS DNA” value was at most 0.2.
To RMKQ belongs at most 0.2.
As to RMKF, the “one-hybrid fitness for binding parS DNA” value turned out to be 0.439.
Regarding RMKC, the “one-hybrid fitness for binding parS DNA” value was determined as 0.849.
As for RMVC, the “one-hybrid fitness for binding parS DNA” value was 0.96.
To RMVH belongs at most 0.2.
As to RMVP, the “one-hybrid fitness for binding parS DNA” value was determined as 0.206.
On to EAIW, for which the “one-hybrid fitness for binding parS DNA” value was at most 0.2.
In the case of RTTS, the “one-hybrid fitness for binding parS DNA” value came out at 0.943.
RKTD: the “one-hybrid fitness for binding parS DNA” value was at most 0.2.
Consider RITH, for which the “one-hybrid fitness for binding parS DNA” value was 0.214.
To RTTP belongs at most 0.2; to RSTD, at most 0.2.
Consider RKTS, for which the “one-hybrid fitness for binding parS DNA” value worked out at 0.815.
As to RITN, the “one-hybrid fitness for binding parS DNA” value came out at 0.409.
To RTTH belongs 0.232; to RKTH, at most 0.2.
Consider RSTH, for which the “one-hybrid fitness for binding parS DNA” value amounted to 0.234.
As for RITS, the “one-hybrid fitness for binding parS DNA” value was 0.992.
To RSTS belongs 0.986.
For the variant IIGK, the “one-hybrid fitness for binding parS DNA” value is at most 0.2.
To ENYG belongs at most 0.2; to PEAY, at most 0.2; to HKGC, at most 0.2.
As to KDVC, the “one-hybrid fitness for binding parS DNA” value is at most 0.2.
As for LAWM, the “one-hybrid fitness for binding parS DNA” value is at most 0.2.
To IPRY belongs at most 0.2; to RFTP, at most 0.2; to RCTN, 0.475.
RHTS: the “one-hybrid fitness for binding parS DNA” value is 0.893.
As to RLTH, the “one-hybrid fitness for binding parS DNA” value is 0.232.
To RFTH belongs at most 0.2.
To RCTS belongs 0.984; to RFTS, 1.01.
To RLTP belongs at most 0.2; to RLTS, 0.984; to RHTP, at most 0.2.
With RPTS, the “one-hybrid fitness for binding parS DNA” value was at most 0.2.
Regarding RHTN, the “one-hybrid fitness for binding parS DNA” value turned out to be 0.384.
As for CLVL, the “one-hybrid fitness for binding parS DNA” value is at most 0.2.
To FTSY belongs at most 0.2.
With KNRS, the “one-hybrid fitness for binding parS DNA” value is at most 0.2.
As to LLFA, the “one-hybrid fitness for binding parS DNA” value was at most 0.2.
For AVGG, the “one-hybrid fitness for binding parS DNA” value was at most 0.2.
Consider AARP, for which the “one-hybrid fitness for binding parS DNA” value was at most 0.2.
On to SKSL, for which the “one-hybrid fitness for binding parS DNA” value is at most 0.2.
VMLN: the “one-hybrid fitness for binding parS DNA” value is at most 0.2.
With SWPW, the “one-hybrid fitness for binding parS DNA” value is at most 0.2.
To AGLI belongs at most 0.2.
To MFAT belongs at most 0.2; to RMTD, 0.207; to RMTN, 0.45.
To RATS belongs 1.
For RATH, the “one-hybrid fitness for binding parS DNA” value came out at 0.255.
Regarding RATD, the “one-hybrid fitness for binding parS DNA” value is at most 0.2.
RMTS: the “one-hybrid fitness for binding parS DNA” value came out at 0.975.
With RFKP, the “one-hybrid fitness for binding parS DNA” value was at most 0.2.
NFKT: the “one-hybrid fitness for binding parS DNA” value is at most 0.2.
RFKT: the “one-hybrid fitness for binding parS DNA” value was determined as 0.902.
For the variant RFVT, the “one-hybrid fitness for binding parS DNA” value was determined as 0.614.
Consider RFVQ, for which the “one-hybrid fitness for binding parS DNA” value is at most 0.2.
RFVP: the “one-hybrid fitness for binding parS DNA” value was at most 0.2.
For GMAG, the “one-hybrid fitness for binding parS DNA” value was at most 0.2.
DNQC: the “one-hybrid fitness for binding parS DNA” value was at most 0.2.
KSSE: the “one-hybrid fitness for binding parS DNA” value is at most 0.2.
With PNYS, the “one-hybrid fitness for binding parS DNA” value was at most 0.2.
RTAC: the “one-hybrid fitness for binding parS DNA” value was found to be 0.98.
On to RTFN, for which the “one-hybrid fitness for binding parS DNA” value stood at 0.436.
Take RTFC: the “one-hybrid fitness for binding parS DNA” value worked out at 0.986.
In the case of RTAF, the “one-hybrid fitness for binding parS DNA” value was found to be 0.256.
To RTAN belongs 0.429; to RTFD, at most 0.2.
Consider ITKL, for which the “one-hybrid fitness for binding parS DNA” value is at most 0.2.
On to KWHC, for which the “one-hybrid fitness for binding parS DNA” value was at most 0.2.
On to QGYA, for which the “one-hybrid fitness for binding parS DNA” value was at most 0.2.
As to RIMR, the “one-hybrid fitness for binding parS DNA” value was at most 0.2.
In the case of RHMK, the “one-hybrid fitness for binding parS DNA” value was at most 0.2.
For RKMQ, the “one-hybrid fitness for binding parS DNA” value is at most 0.2.
As for RIMM, the “one-hybrid fitness for binding parS DNA” value is 0.377.
On to RHMY, for which the “one-hybrid fitness for binding parS DNA” value was found to be 0.383.
As to RFMG, the “one-hybrid fitness for binding parS DNA” value is 0.864.
Take RKMM: the “one-hybrid fitness for binding parS DNA” value came out at 0.283.
To RHMG belongs 0.932.
As for RKMG, the “one-hybrid fitness for binding parS DNA” value stood at 0.951.
Take NFMG: the “one-hybrid fitness for binding parS DNA” value was at most 0.2.
Regarding RIMG, the “one-hybrid fitness for binding parS DNA” value stood at 0.996.
With DFMG, the “one-hybrid fitness for binding parS DNA” value was at most 0.2.
For AATS, the “one-hybrid fitness for binding parS DNA” value was at most 0.2.
For LNQW, the “one-hybrid fitness for binding parS DNA” value is at most 0.2.
For the variant ILSS, the “one-hybrid fitness for binding parS DNA” value was at most 0.2.
QYSS: the “one-hybrid fitness for binding parS DNA” value was at most 0.2.
Regarding QVQQ, the “one-hybrid fitness for binding parS DNA” value is at most 0.2.
On to YRRM, for which the “one-hybrid fitness for binding parS DNA” value was at most 0.2.
Turning to RRMM, the “one-hybrid fitness for binding parS DNA” value was at most 0.2.
Consider RRMR, for which the “one-hybrid fitness for binding parS DNA” value is at most 0.2.
Take RSMR: the “one-hybrid fitness for binding parS DNA” value was at most 0.2.
To RCMG belongs 1.03.
Take RRMG: the “one-hybrid fitness for binding parS DNA” value came to 0.806.
For the variant RAMY, the “one-hybrid fitness for binding parS DNA” value was determined as 0.435.
With RPMG, the “one-hybrid fitness for binding parS DNA” value is at most 0.2.
To RAMK belongs at most 0.2.
For RAMG, the “one-hybrid fitness for binding parS DNA” value amounted to 0.995.
Consider RSMG, for which the “one-hybrid fitness for binding parS DNA” value turned out to be 0.962.
Turning to RDMG, the “one-hybrid fitness for binding parS DNA” value is at most 0.2.
In the case of REMG, the “one-hybrid fitness for binding parS DNA” value was at most 0.2.
For LNGD, the “one-hybrid fitness for binding parS DNA” value is at most 0.2.
Consider WSGR, for which the “one-hybrid fitness for binding parS DNA” value was at most 0.2.
Regarding IRPG, the “one-hybrid fitness for binding parS DNA” value was at most 0.2.
Consider LHHS, for which the “one-hybrid fitness for binding parS DNA” value was at most 0.2.
For the variant PPPY, the “one-hybrid fitness for binding parS DNA” value is at most 0.2.
To RTMK belongs at most 0.2; to RLMG, 1.02; to RTMR, at most 0.2.
RLMR: the “one-hybrid fitness for binding parS DNA” value was at most 0.2.
On to RMMQ, for which the “one-hybrid fitness for binding parS DNA” value turned out to be 0.215.
For the variant RMMH, the “one-hybrid fitness for binding parS DNA” value was at most 0.2.
With RTMG, the “one-hybrid fitness for binding parS DNA” value was found to be 1.
Regarding RLMY, the “one-hybrid fitness for binding parS DNA” value worked out at 0.49.

The values above are taken from a collection of fitness landscapes (doi:10.1016/j.celrep.2020.107928).
